D3 antag: antagonists of human D3 dopamine receptor; P35462; actives 2.5% (n = 360,000); max response, negative = inhibition, %; D3R cells, DiscoveRx beta-arrestin luminescence, antagonist mode; hits give low values; AID 652054; in the data active = max response below about -50%; inconclusive = no clear call, values can overlap the other calls; also: % is scaled to controls: 0 for no effect and ±100 for the full control effect
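Cells plated overnight at 1500 cells/well, then exposed to library compounds with dopamine controls for 90 minutes at 37 degrees C. DiscoveRx reagent added for 30–60 minutes at room temperature; luminescence read, quantitative HTS format.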
TRPML1 agonist: human mucolipin-1 channel agonism. TRPML1-expressing cells, Ca2+ dye fluorescence, FDSS. Q9GZU1. actives 0.12% (n = 410,000). activation, % (no concentration beside the values); in the data active = activation above about 50%; inconclusive = mostly about 30% to 49%; also: 0% is about no effect
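Tet-induced TRPML1-DL cells, 1,500 per well, cultured overnight, were loaded with a no-wash Ca2+ dye for 45–90 min. Calcium fluorescence was recorded on the FDSS for 110 s after compound addition, before the EC80 agonist (4 uM 54-4) was added.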
TRPML1 blocker: inhibitors of human TRPML1 channel. Q9GZU1. TRPML1-inducible cells, Ca2+ dye fluorescence, FDSS; hits give low values; inhibition of EC80 agonist-evoked calcium signal. activity change, negative = inhibition, % (test concentration not listed). actives 0.02% (n = 390,000). AID 624415; in the data active = activity change below about -50%; inconclusive = between about -30% and that limit;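 also: stimulus is agonist 54-4 at its EC80 concentration; % is scaled to controls: 0 for no effect and ±100 for the full control effect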
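Calcium fluorescence in TRPML1-DL cells induced overnight with Tet: a 110 s read after compound pin addition, then a 110 s antagonist read after challenge with 54-4 at 4 uM final (EC80).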
D3 ag: D3 dopamine receptor (human) agonism | D3R DiscoveRx beta-arrestin cells, luminescence, 90 min | max activation, % | actives 0.58% (n = 410,000); in the data active = max activation above about 30%; also: 0% is about no effect
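Agonist-mode cell screen: cells plated at 1500/well and incubated overnight at 37 °C, then exposed to library compounds for 90 min at 37 °C. Detection reagent was added for 30–60 min at room temperature, and luminescence was read.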
Active calls of the source: *; ? = inconclusive; . = no result shown; ! = not active in a repeat. Sampled rows, rich in hits. Any-hit rate of the full collection: about 2.9%.

SMILES	D3 antag	TRPML1 agonist	TRPML1 blocker	D3 ag
COc1ccc(CNC(=O)c2ccc(-n3ccnc3)c3ccoc23)cc1OC	-76*	0	.	-6
O=C(Nc1ccc(OCc2ccccc2)cc1)Nc1nnc([C@@H]2C[C@H](O)[C@@H](CO)O2)s1	7	1	.	2
C=CCOC(=O)c1cn(CC)c2nc(C)ccc2c1=O	-4	0	-7	6
COc1ccc(Cc2nnc(NC(=O)C3CC(=O)N(c4ccccc4C)C3)s2)cc1OC (configuration not stated)	-64*	0	23	-8
O=C(Cn1ncc(Cl)c(Cl)c1=O)Nc1ccc2c(c1)OCO2	?	0	-1	-16
N#C/C(C(=O)N1CCOCC1)=C1/SC(Cc2ccccc2)C(=O)N1c1ccccc1 (configuration not stated)	-51*	0	6	-4
COc1cccc(OCCCCN2CC(C)OC(C)C2)c1 (configuration not stated)	-87*	4	-17	-8
Cc1cccc(C)c1OCC(O)CN1CCc2ccccc2C1 (configuration not stated)	-67*	-1	-8	-40
Cc1c(S(=O)(=O)N2CCN(c3cccc(C(F)(F)F)c3)CC2)c(=O)n(C)c(=O)n1C	-27	-1	0	-7
CCCC(=O)OCCNc1cc(Sc2nccn2C)c2nonc2c1[N+](=O)[O-]	-92*	4	17	-34
CC(CNC1CCCCC1)OC(=O)c1ccccc1 (configuration not stated)	-100*	-1	-10	-84
Cc1ccccc1Cn1c(=O)n(-c2ccc(Cl)cc2)c(=O)c2c3c(sc21)CCCC3	.	0	1	6
O=C(NCc1ccco1)c1ccc2c(c1)N(Cc1ccccc1)C(=O)c1ccccc1S2(=O)=O	.	1	-5	0
O=C(NCc1ccccc1)c1ccc(C(=O)N(C2CCCCC2)C2CCCCC2)cc1	?	119*	?	-18
O=C(CCN1CCN(c2ccccc2)CC1)NNC(=O)Cc1ccccc1Cl	?	-1	1	6
CC(CN(C)Cc1ccccc1)OC(=O)c1ccc2c(c1)OCCO2 (configuration not stated)	-77*	2	-2	0
C=CCOC(=O)/C(=C\c1ccccc1)NC(=O)c1ccco1	1	-1	-4	5
CCC(C)N1CCN(C(=O)c2cccs2)CC1 (configuration not stated)	-65*	0	-7	-17
CN(C)CCCn1c(N)c(S(=O)(=O)c2ccccc2)c2nc3ccccc3nc21	?	0	-6	-4
COc1ccc(NC(=S)N2CCCN(Cc3cccc(Cl)c3)C2)cc1	-80*	-1	12	-13
C[C@H]1[C@H](c2ccccc2)C[C@@H](C(=O)O)C1(C)C	-17	0	-15	32*
O=c1cc(C(F)(F)F)[nH]c2c(C(F)(F)F)cccc12	57	0	-16	24
NC1=NC2(CCCCC2)n2c(nc3ccccc32)N1	6	-1	10	5
CCOc1cccc(C2C=C(c3ccc4c(c3)OCO4)NC(c3cccc(Br)c3)N2)c1O (configuration not stated)	.	1	.	.
Cc1cnc2c3c(cc(Cl)c2c1)-c1ccccc1S(=O)(=O)N3	.	1	-27	.
SMILES	D3 antag	TRPML1 agonist	TRPML1 blocker	D3 ag
COc1ccc(N2CCN(c3ncnc4scc(-c5ccccc5)c34)CC2)cc1	67	2	-21	31*
O=C1c2cccc3c(N4CCCCC4)ccc(c23)C(=O)N1CCO	14	?	-13	3
COc1cccc(-c2cc(C(=O)Nc3ccn(Cc4ccc(C)cc4)n3)no2)c1	5	1	1	35*!
COc1ccc(CNC(=O)COC(=O)Cc2ccc(Cl)cc2Cl)cc1	-80*	0	16	13
Oc1c(CN2CCCCC2)cc(COCc2ccccc2)c2cccnc12	-125*	4	3	-9
O=C1C(Cl)=C(NCCc2ccccc2)C(=O)c2ccccc21	-71*	1	11	-13
O=[N+]([O-])c1ccccc1OCCCN1CCOCC1	?	1	14	-45
CCOc1cc(/C=N/Nc2cc(C)nc(-n3nc(C)cc3C)n2)ccc1O	-175*	.	.	-41
Cc1ccc(-n2ncc(Br)c(Br)c2=O)cc1	-76*	0	-4	-25
CC(=O)c1ccc(N2C(=O)Nc3ccccc3S2(=O)=O)cc1	.	-1	-8	9

Screening results as filed in PubChem.
